# Source: PubChem BioAssay
# HTT prom inh – inhibits huntingtin promoter activity; Potency, µM (top dose mostly 57.5 µM), inactives show at the top dose activity change, negative = inhibition, most hits filed as inhibitors; HEK293 HTT promoter firefly luciferase reporter, 24 h; hit rate 0.93% among 48,000; also: potency is read from the fitted curve at half-maximal effect; nearly all actives have a fitted effect of over 50% in size
#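 Luminescence was read after Dual-Glo reagent and a 10 min room-temperature incubation. Values were normalized to vehicle (0% activity) and zero RLU (-100% activity). Reporter HEK293 cells had been exposed to compounds (up to 57.5 uM final) for 24 h.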
# HTT-AS act – HTT-AS promoter activation. HEK293 HTT-AS promoter firefly luciferase reporter, 24 h; response scale: percent change from vehicle, -100% = no light. Potency, µM (series often up to 57.5 µM), without a hit: at the top dose activity change, positive = activation, hits mostly activators. hit rate 0.24% among 48,000. AID 1508624; also: potency is read from the fitted curve at half-maximal effect; nearly all actives have a fitted effect of over 55% in size
#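 HEK293 cells carrying firefly luciferase reporters were seeded at 2,500 per well in Opti-MEM and cultured for 24 h. They were then treated with compounds at up to 57.5 uM final for 24 h at 37 degrees C before Dual-Glo luminescence readout.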
# DRV1 agonist – agonists of human resolvin D1 receptor DRV1 (GPR32). O75388. CHO-K1 GPR32 beta-arrestin PathHunter luminescence, 90 min; zero percent set by DMSO-only wells. activation, % at 76.9 µM. hit rate 2.5% among 48,000;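 active = activation of at least 60% and not above a set upper limit, about 1 call in 100 departs from these limits; inconclusive = activation of 40% to 60%, or above that upper limit; inactive = activation under 40%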; also: 0% is about no effect
# Target sequence (O75388 whole entry, looked up): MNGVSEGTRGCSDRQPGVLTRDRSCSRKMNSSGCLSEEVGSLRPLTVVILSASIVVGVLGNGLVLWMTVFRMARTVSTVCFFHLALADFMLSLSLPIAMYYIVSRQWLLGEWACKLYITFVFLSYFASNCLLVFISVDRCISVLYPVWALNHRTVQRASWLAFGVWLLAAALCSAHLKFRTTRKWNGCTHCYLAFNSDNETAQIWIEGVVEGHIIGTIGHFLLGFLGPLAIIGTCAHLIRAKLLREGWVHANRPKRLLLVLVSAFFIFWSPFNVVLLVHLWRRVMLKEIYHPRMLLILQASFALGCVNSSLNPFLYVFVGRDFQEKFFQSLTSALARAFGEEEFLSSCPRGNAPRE
#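 Cells are plated overnight, treated with compounds in DMSO for 90 minutes at 37 °C, and developed with PathHunter detection reagent for 1 hour before luminescence is read; signal reflects beta-arrestin binding to GPR32 in engineered CHO-K1 cells.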
# Starred values were filed as active, the others as inactive; ? = inconclusive; · = no result shown; [ ] = remark or other dose. Most compounds without a hit are left out; they make up all but 3.7% or so of the library. Unless noted, calls follow the shape of the dose curve; as a rule, active = well fitted curve in the direction sought with a large enough effect; inconclusive = small, poorly fitted or top-dose-only effect, or another doubt; inactive = no such curve, though single readings can be large; an effect the other way counts as inactive or inconclusive.
SMILES,HTT prom inh,HTT-AS act,DRV1 agonist
CN(Cc1ccccc1)S(=O)(=O)c1ccc(F)c(C(=O)Nc2cc(Cl)cc(Cl)c2)c1,-28%,-24%,-21
CC(C)(C)c1cc(NC(=O)Nc2ccc(-c3cn4c(n3)sc3cc(OCCN5CCOCC5)ccc34)cc2)no1,9%,8%,·
COc1ccc(CCN2CCC(Nc3nc4ccccc4n3Cc3ccc(F)cc3)CC2)cc1,?,-23%,95*
CCS(=O)(=O)N1CCc2cc(C(=O)Nc3ccc(Br)cc3F)ccc21,?,-17%,74*
CCCC1(C)C(C#N)(C#N)C1(C#N)C#N,·,·,-28
O=C(O)c1ccc2c(c1)nc(Nc1cccc(Cl)c1)c1ccncc12,?,-11%,·
CCc1ccccc1NS(=O)(=O)c1ccc2[nH]cc(C(=O)NC3CCCC3)c(=O)c2c1,-22%,-36%,106*
CCN(CC)c1ccc(NC(=O)C2CCCN(S(=O)(=O)c3ccc4c(c3)oc(=O)n4C)C2)c(C)c1 (stereo unspecified),?,-36%,7
CCc1ccc(CNCc2c(C(=O)O)n(Cc3ccc(C)cc3)c3cc(C)ccc23)cc1,?,-48%,33
CCN1CCOC(=O)C1CC(=O)Nc1cc(C)ccc1OC (stereo unspecified),10%,-14%,-53
Cc1oc2ncn(CC(C)C)c(=O)c2c1C(=O)NCCCN(Cc1ccccc1)C(C)C,-18%,-21%,-6
Cc1ccc(NC(=O)C(=O)NCC2(c3ccccc3)CCCC2)cc1Cl,-8%,11%,-25
O=C(c1ccc(CSc2nc3ccncc3n2Cc2ccc(F)cc2)cc1)N1CCCCCC1,?,-18%,61*
Cc1ccccc1-c1nc(CS(=O)(=O)CC(=O)NCC(C)c2ccccc2)c(C)o1 (stereo unspecified),-29%,-25%,70*
CC(=O)Nc1ccc(NC(=O)c2oc3ccc4c(c3c2C)C(=O)CC(C)(C)O4)cc1,5%,-2%,20
Cc1ccc(C(=O)C(=O)O)cc1C,-3%,0%,4
CCC(=O)N1CCc2cc(S(=O)(=O)CCC(=O)N3CCN(c4cccc(C)c4)C(C)C3)ccc21 (stereo unspecified),-28%,-21%,66*
Cc1nn(C)c2c1c(-c1ccccc1)cc(=O)n2CC(=O)NC(C)(C)C,-24%,-32%,91*
CC(C)(N)c1ccc(-c2nc3ccccc3nc2-c2ccccc2)cc1,-20%,-18%,·
Cc1[nH]cnc1-c1ccc(Cl)cc1,6%,28%,22
N#CC1(c2cccc(C(=O)Nc3cc(Oc4ccc5nc(NC(=O)C6CC6)sc5n4)ccc3F)c2Cl)CC1,-15%,-4%,·
Cc1ccc(C(=O)Oc2ccc(C(O)CNC(C)(C)C)cc2OC(=O)c2ccc(C)cc2)cc1 (stereo unspecified),2%,-10%,?
CCS(=O)(=O)N1CCc2cc(C(=O)Nc3cccc(C)c3C)ccc21,24%,28%,8
Cc1ccc(CNc2nccn(-c3cc(C)cc(C)c3)c2=O)cc1,?,-13%,47
Cc1ccc(CSc2nc3ccc(NC(=O)CC(C)C)cc3s2)cc1,-11%,-18%,33
SMILES,HTT prom inh,HTT-AS act,DRV1 agonist
COc1ccc(-n2cc(-c3ccccc3)c3c(SC(C)C(C)=O)ncnc32)cc1 (stereo unspecified),-22%,-22%,99*
Cc1ccc(CCNC(=O)c2c[nH]c3ccc(S(=O)(=O)Nc4cccc(C(F)(F)F)c4)cc3c2=O)cc1,16µM*,-43%,-15
O=C(Nc1ncc(SCCN2CCCC2)s1)[C@]1(c2ccc(S(=O)(=O)C3CC3)cc2)C[C@@H]1C1CCCCC1,-12%,-19%,·
C#C[C@]1(O)CC[C@H]2[C@@H]3CCc4cc(OC5CCCC5)ccc4[C@H]3CC[C@@]21C,3%,1%,68*
O=C(C1CCC(CNS(=O)(=O)c2cccs2)CC1)N1CCN(c2ccc(Cl)cc2)CC1 (stereo unspecified),4µM*,-76%,6
O=C(NCC(c1ccco1)S(=O)(=O)c1cccs1)c1ccc(C(F)(F)F)cc1 (stereo unspecified),-23%,-13%,-3
COc1cc(C(=O)Nc2nonc2-c2ccc(C)c(C)c2)cc(OC)c1OC,?,-20%,6
CN(C(=O)c1cc2c(=O)n3ccccc3nc2n1C)c1ccccc1,83%,5.6µM*,-16
Nc1nc(Cl)nc2c1ncn2[C@@H]1O[C@H](CO)[C@@H](O)[C@H]1F,?,-28%,·
COc1nnc(-c2ccc(N3CCCCC3)c(NC(=O)c3ccc(C)cc3)c2)c2ccccc12,-16%,-19%,12
Cc1ccc(C(=O)Nc2cccc3cccnc23)cc1Cl,58%,8.9µM*,-6
CCc1nnc(SC(CC)C(=O)Nc2ccc(OC)c(Cl)c2)c2cc3occc3n12 (stereo unspecified),?,-34%,-27
Cc1ccc(-n2ncc3c(NCCCc4ccccc4)ncnc32)cc1,5%,26%,12
CC(=O)Nc1cccc(-c2nc(-c3ccccc3)no2)c1,56%,1.1µM*,0
O=c1cc(-c2ccc(O)cc2)oc2cc(O)cc(O)c12,17%,18%,-21
CCCN1C(=O)C(Cc2nc3ccccc3c(=O)n2-c2ccc(OC)cc2)c2cc(C)ccc21 (stereo unspecified),-29%,-26%,-5
CNC(=O)c1ccc(-c2cnc3ncc(Cc4ccc5ncccc5c4)n3n2)cc1F,-11%,-3%,·
CC(Oc1ccc(Br)cc1)C(=O)Nc1ncn[nH]1 (stereo unspecified),-7%,-7%,-7
Cc1ccc(NC(=O)c2cccc(N3CCCS3(=O)=O)c2)cc1C,52%,2.2µM*,39
CNC(=O)Nc1ccc(-c2nc(N3CC4CCC(C3)O4)c3cnn(C4CCC5(CC4)OCCO5)c3n2)cc1,-34%,-28%,·
COc1ccc(-c2cc3c(C)nc(N)nc3n(C3CCC(OCCO)CC3)c2=O)cn1 (stereo unspecified),?,-29%,·
Cc1ccc(Cl)cc1NC(=O)C(=O)NCCc1sc(-c2ccc(F)cc2)nc1C,-16%,-5%,-1
Oc1cccc(C(Nc2ccccn2)c2ccc3cccnc3c2O)c1Cl (stereo unspecified),·,·,81*
Cc1ccc(-c2nc3sc(CCNC(=O)c4ccco4)c(C)n3n2)cc1,-21%,-11%,65*
Cc1cc(Br)ccc1NC(=O)c1ccc(NS(=O)(=O)c2c(C)noc2C)cc1,-5%,-10%,64*
SMILES,HTT prom inh,HTT-AS act,DRV1 agonist
O=C(CSc1nc(-c2ccccc2)no1)N1CCN(c2ccccc2F)CC1,8%,-9%,1
CCN1C(=O)CC(C(=O)Nc2ccc(OC)cc2)SC1=Nc1ccc(C)c(C)c1 (stereo unspecified),-13%,-6%,13
CC(C)C[C@H](NC(=O)CNC(=O)c1cc(Cl)ccc1Cl)B(O)O,?,-49%,·
COc1ccc(C2c3c(-c4ccc(F)cc4)n[nH]c3C(=O)N2c2ccccc2)cc1OC (stereo unspecified),-2%[11.5 µM],-15%,1
COc1cc(Nc2nc3ccccc3nc2NS(=O)(=O)c2ccc(NC(=O)c3ccc(C)c(OC)c3)cc2)cc(OC)c1,?,-26%,·
CCc1cccc(NC(=O)COc2cc(=O)n(CC)c3ccccc23)c1,-28%[11.5 µM],-17%,11
Cc1ccccc1C(=O)Nc1ccc2nc(SCC(=O)N3CCc4ccccc43)sc2c1,-15%,-8%,11
CCCc1oc2ccc(NS(=O)(=O)c3ccc(OC)cc3)cc2c1C(=O)OCC,?,-48%,-17
